From PubChem BioAssay AID371 (SRMLSC, 2006)
Out of some 3,300 compounds screened, about 280 (8.5%) were called active. The entries come from a sample that favours actives as a whole. Values without a mark were called inactive.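 The calls were made as follows: active = mean growth inhibition over the two runs of 50% or more; inactive = mean growth inhibition under 50%.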

Experiment: A549 NSCLC cell proliferation inhibitors – ATP luminescence, human non-small cell lung line, primary screen (AID 371);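 also: compound exposure lasted 72 h before the ATP read; 0% = untreated cell signal and 100% = no luminescence left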
Conditions: at 10 µM, stronger effect = higher value

SMILES | growth inhibition
CCN(CC)CCOC(=O)C(c1ccccc1)c1ccccc1 | 2.67%
CN(C)CCCN1c2ccccc2Sc2ccc(C(F)(F)F)cc21 | 90.7% (active)
COC(=O)c1cc(Br)c(=O)n(Cc2ccc3c(c2)OCO3)c1 | 9.14%
COc1cccc(Cn2c(NCc3ccccn3)nc3c2c(=O)n(C)c(=O)n3C)c1 | 23.9%
CN(C)CCCN1c2ccccc2CCc2ccccc21 | 16.1%
COc1cccc(COc2nc3c(c(=O)n(C)c(=O)n3C)n2C)c1 | 29.5%
CCn1cc(C(=O)NCCc2ccccc2)c(=O)c2cc(F)c(N3CCN(C)CC3)cc21 | 89.8% (active)
COc1cc2nc(N3CCN(C(=O)c4ccco4)CC3)nc(N)c2cc1OC | 82.5% (active)
C=CCOn1c(=O)c(-c2ccc(OC)cc2)[n+]([O-])c2ccccc21 | 0.35%
COCCOC(=O)c1c(C)nc(SCC(=O)Nc2ccc(OC)cc2)c(C#N)c1-c1ccco1 | 5.46%
CCCN(CCC)C(=O)CC(c1ccc(F)cc1)c1ccco1 (stereo unspecified) | 38.5%
CC1CCc2cc(F)cc3c(O)c(C(=O)NCc4ccco4)c(=O)n1c23 (stereo unspecified) | 46.7%
COC(=O)C(NC(=O)c1ccco1)(Nc1ccc(Br)cn1)C(F)(F)F (stereo unspecified) | 22.7%
Cc1ccc(S(=O)(=O)/C(C#N)=C/c2c(N3CCN(C)CC3)nc3c(C)cccn3c2=O)cc1 | -1.01%
c1ccc(-n2c(Cc3cccnc3)nc3cnccc32)cc1 | -4.36%
CC(=O)C(=[N+]=[N-])C(=O)NCc1ccccc1 | -2.8%
COc1ccc(CC(=O)Nc2cccc(-c3nnc(-c4ccco4)o3)c2)cc1 | 64% (active)
Cc1nn(-c2ccccc2)c2c1C(c1ccc(F)cc1F)C(C#N)=C(N)O2 (stereo unspecified) | 17%
COc1ccc(-c2ncncc2-c2csc(C)n2)c(O)c1 | 3.39%
CCc1c(C(=O)O)[nH]c2ccc(Br)cc12 | 6.3%
COc1ccc(OC)c(C2=Nn3c(nnc3-c3ccco3)SC2)c1 | 23.2%
COC(=O)NCC12CC3CC(C1)CC(CNC(=O)OC)(C3)C2 | 2.32%
COCc1n[nH]c(=S)n1-c1cccc2ccccc12 | 4.29%
CCN1CCN(c2nc3c(C)cccn3c(=O)c2/C=C(\C#N)S(=O)(=O)c2ccc(C)cc2)CC1 | 1.14%
CC1(C)SC2[C@H](NC(=O)C(NC(=O)N3CCNC3=O)c3ccccc3)C(=O)N2C1C(=O)O (stereo partly specified) | 3.08%
CCCCc1nc2n[nH]c(N)c2c2c1CCCC2 | 12.1%
